# From PubChem BioAssay AID1159580 (chemical genetic matrix, 2015)
# About 2,000 (36%) of roughly 5,500 compounds were called active. Inconclusive results (about 18%) are left out. The list shows a part of the results. Unmarked numbers belong to inactive results. Cut-off read from the data, not from the text of the source: active = normalized growth mostly below about 0.91 (no sharp cut-off); inconclusive = no clear call, values can overlap the other calls; inactive = mostly above about 0.92.
# Test: chemical genetic growth profiling, strain panel (AID 1159580);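 note: tested at 20 µM; growth read once vehicle control cultures reached saturation at 30 °C; 1 = growth at the plate median or of vehicle wells; lower values mean less growth of the strain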
# Conditions: S. cerevisiae deletion strains, growth OD
smiles,measurement,setting,value
O=c1c2ccccc2oc2ccccc12,normalized growth,"locus YAL021C, strain ccr4, hits give low values",0.938
same,normalized growth,"locus YAL026C, strain drs2, hits give low values",0.912
same,normalized growth,"locus YAL030W, strain snc1, hits give low values",0.948
same,normalized growth,"locus YBL061C, strain skt5, hits give low values",0.922
same,normalized growth,"locus YBR009C, strain hhf1, hits give low values",0.854 (active)
same,normalized growth,"locus YBR023C, strain chs3, hits give low values",0.916
same,normalized growth,"locus YBR171W, strain sec66, hits give low values",0.897
same,normalized growth,"locus YBR231C, strain swc5, hits give low values",0.858 (active)
same,normalized growth,"locus YBR279W, strain paf1, hits give low values",0.922 (active)
same,normalized growth,"locus YCL011C, strain gbp2, hits give low values",0.907 (active)
same,normalized growth,"locus YCL016C, strain dcc1, hits give low values",0.869 (active)
same,normalized growth,"locus YCL061C, strain MRC1, hits give low values",0.917 (active)
same,normalized growth,"locus YCL069W, strain vba3, hits give low values",0.961
same,normalized growth,"locus YCR088W, strain abp1, hits give low values",0.964
same,normalized growth,"locus YDL005C, strain med2, hits give low values",0.946
same,normalized growth,"locus YDL040C, strain nat1, hits give low values",0.946
same,normalized growth,"locus YDR001C, strain nth1, hits give low values",0.953
same,normalized growth,"locus YDR069C, strain doa4, hits give low values",0.927
same,normalized growth,"locus YDR137W, strain rgp1, hits give low values",0.794 (active)
same,normalized growth,"locus YDR159W, strain sac3, hits give low values",0.989
same,normalized growth,"locus YDR195W, strain ref2",1.33 [resistant] (active)
same,normalized growth,"locus YDR297W, strain sur2, hits give low values",0.945
same,normalized growth,"locus YDR334W, strain swr1, hits give low values",0.929
same,normalized growth,"locus YDR335W, strain msn5, hits give low values",0.946
same,normalized growth,"locus YDR392W, strain spt3, hits give low values",0.495 (active)
same,normalized growth,"locus YEL003W, strain gim4, hits give low values",0.906 (active)
same,normalized growth,"locus YEL037C, strain rad23, hits give low values",0.944
same,normalized growth,"locus YEL061C, strain CIN8 (second series), hits give low values",0.879 (active)
same,normalized growth,"locus YER015W, strain faa2, hits give low values",0.954
same,normalized growth,"locus YER016W, strain bim1, hits give low values",0.95
same,normalized growth,"locus YER111C, strain swi4, hits give low values",0.937
same,normalized growth,"locus YER155C, strain BEM2 (second series), hits give low values",0.386 (active)
same,normalized growth,"locus YFR010W, strain ubp6, hits give low values",0.915
same,normalized growth,"locus YGL167C, strain pmr1, hits give low values",0.931
same,normalized growth,"locus YGL173C, strain kem1, hits give low values",0.907
same,normalized growth,"locus YGL227W, strain vid30, hits give low values",0.95
same,normalized growth,"locus YGL240W, strain doc1, hits give low values",0.84 (active)
same,normalized growth,"locus YGL253W, strain hxk2, hits give low values",0.859 (active)
same,normalized growth,"locus YHR013C, strain ard1, hits give low values",0.738 (active)
same,normalized growth,"locus YHR027C, strain rpn1, hits give low values",0.944
same,normalized growth,"locus YHR030C, strain SLT2, hits give low values",0.813 (active)
same,normalized growth,"locus YHR079C, strain IRE1, hits give low values",0.822 (active)
same,normalized growth,"locus YHR142W, strain chs7, hits give low values",0.766 (active)
same,normalized growth,"locus YJL092W, strain hpr5, hits give low values",0.945
same,normalized growth,"locus YJL095W, strain BCK1 (second series), hits give low values",0.853 (active)
same,normalized growth,"locus YJL095W, strain BCK1, hits give low values",0.857 (active)
same,normalized growth,"locus YJL115W, strain asf1, hits give low values",0.953
same,normalized growth,"locus YJL129C, strain trk1, hits give low values",0.976
same,normalized growth,"locus YJL154C, strain vps35, hits give low values",0.964
same,normalized growth,"locus YJL164C, strain tpk1, hits give low values",0.891 (active)
same,normalized growth,"locus YJL166W, strain qcr8, hits give low values",0.879 (active)
same,normalized growth,"locus YJL187C, strain SWE1, hits give low values",0.935
same,normalized growth,"locus YJR066W, strain TOR1, hits give low values",0.8 (active)
same,normalized growth,"locus YKL160W, strain elf1, hits give low values",0.879 (active)
same,normalized growth,"locus YKR026C, strain gcn3, hits give low values",0.949
same,normalized growth,"locus YKR091W, strain srl3, hits give low values",0.956
same,normalized growth,"locus YLL001W, strain dnm1, hits give low values",0.884 (active)
same,normalized growth,"locus YLL026W, hits give low values",0.951
same,normalized growth,"locus YLL041C, strain sdh2, hits give low values",0.952
same,normalized growth,"locus YLR027C, strain aat2, hits give low values",0.932
same,normalized growth,"locus YLR113W, strain HOG1, hits give low values",0.941
same,normalized growth,"locus YLR221C, strain rsa3, hits give low values",0.87 (active)
same,normalized growth,"locus YLR258W, strain gsy2, hits give low values",0.916
same,normalized growth,"locus YLR262C, strain YPT6 (second series), hits give low values",0.769 (active)
same,normalized growth,"locus YLR320W, strain mms22, hits give low values",0.697 (active)
same,normalized growth,"locus YLR342W, strain FKS1, hits give low values",0.963
same,normalized growth,"locus YLR357W, strain rsc2, hits give low values",1.06
same,normalized growth,"locus YLR370C, strain arc18, hits give low values",0.952
same,normalized growth,"locus YLR384C, strain iki3, hits give low values",0.921
same,normalized growth,"locus YML120C, strain ndi1, hits give low values",0.915
same,normalized growth,"locus YMR058W, strain fet3, hits give low values",0.918
same,normalized growth,"locus YMR125W, strain sto1, hits give low values",0.918
same,normalized growth,"locus YMR129W, hits give low values",0.946
same,normalized growth,"locus YMR205C, strain PFK2, hits give low values",0.913
same,normalized growth,"locus YMR231W, strain pep5, hits give low values",0.947
same,normalized growth,"locus YNL071W, strain lat1, hits give low values",0.737 (active)
same,normalized growth,"locus YNL183C, strain NPR1, hits give low values",0.841
same,normalized growth,"locus YNL209W, strain ssb2, hits give low values",0.93
same,normalized growth,"locus YNL248C, strain rpa49, hits give low values",0.511 (active)
same,normalized growth,"locus YNL322C, strain KRE1 (second series), hits give low values",0.965
same,normalized growth,"locus YNR049C, strain mso1, hits give low values",0.961
same,normalized growth,"locus YOR001W, strain rrp6, hits give low values",0.88 (active)
same,normalized growth,"locus YOR070C, strain gyp1, hits give low values",0.934
same,normalized growth,"locus YOR080W, strain dia2, hits give low values",0.966
same,normalized growth,"locus YOR083W, strain WHI5, hits give low values",0.814 (active)
same,normalized growth,"locus YOR106W, strain vam3, hits give low values",0.88
same,normalized growth,"locus YOR231W, strain MKK1, hits give low values",0.836 (active)
same,normalized growth,"locus YOR265W, strain rbl2, hits give low values",0.936
same,normalized growth,"locus YOR270C, strain vph1, hits give low values",0.611 (active)
same,normalized growth,"locus YOR290C, strain snf2, hits give low values",0.792 (active)
same,normalized growth,"locus YPL051W, strain arl3, hits give low values",0.859 (active)
same,normalized growth,"locus YPL078C, strain atp4, hits give low values",0.842 (active)
same,normalized growth,"locus YPL106C, strain sse1, hits give low values",0.759 (active)
same,normalized growth,"locus YPL240C, strain hsp82, hits give low values",0.969
same,normalized growth,"locus YPL256C, strain CLN2, hits give low values",0.876
